Compound activity deposited in PubChem by National Center for Advancing Translational Sciences (NCATS).
PNC assembly inh = High Content Assay for Compounds that inhibit the Assembly of the Perinucleolar Compartment. activity change (PNC), negative = inhibition, % at 10 µM. PC3M PTB-GFP, PNC prevalence imaging, 16 h; stronger effect = lower value. 140,000 tested, 3.1% active;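 active means readout at or below -70, meaning at least 70% loss of cells showing the perinucleolar compartment, a nuclear body marking cancer cells; inconclusive means readout between -30 and a set limit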
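Compounds are pinned in duplicate onto adhered PC3M cells stably expressing GFP-tagged PTB and incubated 16 h at 37 C. Cells are then fixed, nuclei stained with Hoechst, and PNC-positive cells counted.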
HPGD block = qHTS Assay for Inhibitors of HPGD (15-Hydroxyprostaglandin Dehydrogenase); 15-hydroxyprostaglandin dehydrogenase [NAD(+)] (Homo sapiens), P15428; purified HPGD, NADH fluorescence kinetic, PGE2 substrate; Potency, µM, actives largely listed as inhibitors; 150,000 tested, 4.3% active; AID 894, 2007
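NADH formation kinetics: reaction with 30 uM PGE2 and 1 mM NAD+ (final), 20 nM enzyme, Tris-HCl pH 8 with Tween 20, after 15 min compound preincubation at room temperature. Fluorescence change, last versus first of five reads.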
ALDH1A1 inh = qHTS Assay for Inhibitors of Aldehyde Dehydrogenase 1 (ALDH1A1); Aldehyde dehydrogenase 1A1 (Homo sapiens), P00352; Purified ALDH1A1, NADH fluorescence, propionaldehyde substrate; Potency, µM (series often up to 75.3 µM), usual class: inhibitors; 220,000 tested, 7.3% active
Target sequence (P00352 whole entry, looked up): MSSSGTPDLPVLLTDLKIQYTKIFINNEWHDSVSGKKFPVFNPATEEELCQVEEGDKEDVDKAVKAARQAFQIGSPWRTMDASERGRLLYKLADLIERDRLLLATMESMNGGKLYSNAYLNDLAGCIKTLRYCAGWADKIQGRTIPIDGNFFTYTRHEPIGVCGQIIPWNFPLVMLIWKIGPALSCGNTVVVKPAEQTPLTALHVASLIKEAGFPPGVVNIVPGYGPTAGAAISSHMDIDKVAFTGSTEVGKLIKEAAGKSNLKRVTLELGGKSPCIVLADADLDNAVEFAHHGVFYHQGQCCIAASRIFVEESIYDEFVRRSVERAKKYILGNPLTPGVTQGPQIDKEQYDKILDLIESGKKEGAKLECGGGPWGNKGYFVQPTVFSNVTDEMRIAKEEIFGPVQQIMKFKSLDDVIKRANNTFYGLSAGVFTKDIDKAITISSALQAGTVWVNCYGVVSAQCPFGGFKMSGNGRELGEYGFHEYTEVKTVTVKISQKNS
Of the large screens only hits and unclear results are named; the others gave an inactive call. Most compounds without a hit are left out; they make up all but 11% or so of the library. Unless noted, the call rests on the fitted dose curve; in most records, active means well fitted inhibition curve with a large enough effect (not every such curve was filed as active); inconclusive means small, poorly fitted or top-dose-only effect, or another doubt; inactive means no such curve, though single readings can be large or run the other way.

CCOC(=O)c1ccc(NC(=O)CN2CCN(CCN=CC3=C(O)CC(C)(C)CC3=O)CC2)cc1	ALDH1A1 inh inconclusive
Cc1cccc(NC(=S)NC(=O)c2ccco2)n1	none
CC(C)CN(CC(C)C)C(=O)Nc1cccc([N+](=O)[O-])c1	none (no result: PNC assembly inh, HPGD block)
COc1ccc(NC(=O)N2CCCC(CNS(=O)(=O)c3cccs3)C2)c(C)c1 (stereo unspecified)	none (no result: PNC assembly inh, HPGD block)
Cc1ccc(CCNC(=O)CN(C)S(=O)(=O)c2ccc3c(c2)c(=O)n(C)c(=O)n3C)cc1	ALDH1A1 inh 13µM
CCN(CC)C(=O)c1sc(NC(=O)c2ccc(Br)o2)c(C(=O)OC)c1C	HPGD block 16µM, ALDH1A1 inh inconclusive
CCC(CO)NCc1ccc(Br)cc1 (stereo unspecified)	none (no result: PNC assembly inh, HPGD block)
CCCCn1c(SCc2ccc(C(=O)OC)o2)nc2cc(S(N)(=O)=O)ccc21	ALDH1A1 inh 25µM
CCOc1cc(C(=O)N/N=C/C2CC=CCC2)cc(OCC)c1OCC (stereo unspecified)	ALDH1A1 inh inconclusive
COc1ccc(NC(=O)c2cccnc2NCCc2ccccc2)cc1	none
c1ccc(OCCCCN2CCOCC2)cc1	none
CN(C)c1ccc(NC(=S)c2ccccn2)cc1	HPGD block 25.1µM, ALDH1A1 inh inconclusive
CCOC(=O)C1CCCN(CC(=O)Nc2cccc(C(C)=O)c2)C1 (stereo unspecified)	ALDH1A1 inh 10µM (no result: PNC assembly inh, HPGD block)
CC(C)(C)NC(=O)c1cccc2c1OC(C)(C)C2	PNC assembly inh inconclusive
CCCCCC1CC(=O)C=C(C)C1C(=O)OC (stereo unspecified)	none (no result: PNC assembly inh, HPGD block)
Cc1cc2ncc(-c3ccc(Cl)cc3)c(N)n2n1	PNC assembly inh -108, HPGD block inconclusive
CC(C)(C)NC(=O)/C(=C\C=C\c1ccccc1)NC(=O)c1ccc([N+](=O)[O-])cc1	PNC assembly inh inconclusive
CCOc1cccc(C2c3c(oc4cc(C)c(C)cc4c3=O)C(=O)N2CCCN(C)C)c1 (stereo unspecified)	ALDH1A1 inh inconclusive
COc1nc(N2CCOCC2)nc(-n2cccc2)n1	none
CC1CCC2(CC1)NC(=S)N(c1ccccc1)N2 (stereo unspecified)	ALDH1A1 inh 16µM
Cc1cc(=O)[nH]c(SCC(=O)OCc2ccccc2)c1C#N	none (no result: PNC assembly inh, HPGD block)
CNc1ncncc1-c1ccccc1OC	ALDH1A1 inh inconclusive (no result: PNC assembly inh)
N#CCCN(Cc1cccnc1)C(=O)c1sc2cc(F)ccc2c1Cl	HPGD block 7.1µM
Cc1cc(C(=O)CN2CCC(C)CC2)c(C)n1-c1ccc(F)cc1	none
Cc1ccc2cc(CN(Cc3cccs3)Cc3nnnn3CC3CCCO3)c(=O)[nH]c2c1 (stereo unspecified)	ALDH1A1 inh 7.94µM
O=C(c1ccco1)c1cn[nH]c1-c1ccc(Cl)cc1O	none
CCCCC(=O)Nc1ccc2c(c1)nc1n2CCSC1	HPGD block 32µM, ALDH1A1 inh 18µM
CSC1=C(C#N)C(c2ccccc2C)C(C#N)=C(N)N1 (stereo unspecified)	ALDH1A1 inh 22µM
O=C(NCc1cccnc1)c1ccccc1-c1nc(-c2ccccc2)no1	ALDH1A1 inh 20µM (no result: PNC assembly inh, HPGD block)
O=c1cc(N2CCOCC2)cnn1-c1ccccc1	PNC assembly inh inconclusive, ALDH1A1 inh inconclusive
O=C(O)C1CCCN(S(=O)(=O)c2ccc(Br)cc2)C1 (stereo unspecified)	none
CNC(=S)N1CCN(c2ccc([N+](=O)[O-])cc2)CC1	ALDH1A1 inh inconclusive
Cc1ccc(C)c(NC(=O)C2CC(O)CN2C(=O)OC(C)(C)C)c1 (stereo unspecified)	none
Cn1nnc2c(sc3nc(N4CCOCC4)c4c(c32)CCCC4)c1=O	PNC assembly inh inconclusive
CC(=O)Nc1ccc(S(=O)(=O)NCCc2ccc(F)cc2)cc1	none
COc1ccc(NC(=S)N/C(=N/CS(=O)(=O)c2ccccc2)c2ccccc2)cc1	PNC assembly inh inconclusive
Cc1ccc(S(=O)(=O)N2CCC(C(=O)N3CCN(Cc4ccccc4)CC3)CC2)cc1	ALDH1A1 inh inconclusive
CC(C)C(O)(C#CCN1CCCCC1)C(C)C	none (no result: HPGD block)
Cc1ccc(C(=O)O/N=C(\c2ccccc2)c2cccnc2)cc1	ALDH1A1 inh inconclusive
O=C1C2[C@@H](c3ccccc3)N[C@@H](c3ccccc3)C1[C@H](c1ccccc1)N[C@H]2c1ccccc1	none (no result: PNC assembly inh)
O=C1c2ccccc2S(=O)(=O)N1CC1CC(c2ccc(Cl)cc2)=NO1 (stereo unspecified)	HPGD block 17.8µM, ALDH1A1 inh 5.62µM
Cc1nc2cc(NC(=O)N3CCCCC3)ccc2n1C	PNC assembly inh -119
CC[N+]1(C)CCC(=C2c3ccccc3CC(=O)c3sccc32)CC1 (stereo unspecified)	none
Cc1ccc(C)c(S(=O)(=O)Nc2nc3ccc(S(N)(=O)=O)cc3s2)c1	none (no result: PNC assembly inh, HPGD block)
O=C(NCc1ccncc1)c1ccc(Br)cc1	PNC assembly inh inconclusive
Cc1cc(C)cc(C(=N)c2ccccc2Cc2cccc3ccccc23)c1	none (no result: PNC assembly inh)
O=C(Cc1ccccc1)Nc1ccc(NC(=O)c2cccs2)cc1	none (no result: PNC assembly inh, HPGD block)
CC1CCC(C(=O)NNC(=O)c2cc(-c3ccco3)[nH]n2)CC1 (stereo unspecified)	none (no result: PNC assembly inh, HPGD block)
Cc1nnc(C)n1/N=C/c1cccnc1	PNC assembly inh inconclusive
COc1ccc(NC(=O)C2CC(=O)N/C(=N/NC(=O)c3ccc(Cl)cc3)S2)cc1 (stereo unspecified)	none (no result: PNC assembly inh, HPGD block)
O=Cc1ccc(N2CCCCC2)cc1	ALDH1A1 inh 1.6µM (no result: PNC assembly inh, HPGD block)
O=C(COc1ccccc1[N+](=O)[O-])Nc1ccc(N2CCN(C(=O)c3cccs3)CC2)cc1	none (no result: PNC assembly inh, HPGD block)
COc1ccc(C=Nc2c(O)ccc3ccccc23)cc1OC	ALDH1A1 inh inconclusive (no result: PNC assembly inh)
CCOC(=O)CSc1nc(=O)n2cccc(C)c2n1	none (no result: PNC assembly inh, HPGD block)
COc1ccc(C(C)=O)cc1CSc1nc2cc(Cl)ccc2o1	ALDH1A1 inh 25.1µM
COc1ccc(CCN=CC2=C(O)CC(C)(C)CC2=O)cc1	ALDH1A1 inh inconclusive
CCCCC(=O)Nc1sc(C(=O)N(CC)CC)c(C)c1C(=O)OC	PNC assembly inh -100, HPGD block 2.5µM, ALDH1A1 inh 8.9µM
CC1(C)CC(NC(=O)c2coc(=O)c(Br)c2)CC(C)(C)N1	PNC assembly inh -100, ALDH1A1 inh inconclusive
NC(=O)c1cnn(-c2ccc3ccccc3c2)c1N	none (no result: PNC assembly inh, HPGD block)
Cc1noc2nc(-c3cccs3)cc(-c3nnc4n3CCCCC4)c12	HPGD block inconclusive, ALDH1A1 inh inconclusive
CCc1nnc(NC(=O)CSc2nnc3ncccn23)s1	PNC assembly inh -82, ALDH1A1 inh inconclusive
COc1ccc(-n2c(-c3cccc(C)c3[N+](=O)[O-])n[nH]c2=S)cc1	PNC assembly inh -109, HPGD block 35µM, ALDH1A1 inh inconclusive
CC1CCN(Cc2c(C#N)c3ccccc3n2C)CC1	ALDH1A1 inh 32µM
CN(C)CCN1CCc2ccccc21	ALDH1A1 inh inconclusive
COc1ccc(CN2CCN(CCC(C)C)C(CCO)C2)cc1Cn1cncn1 (stereo unspecified)	none (no result: PNC assembly inh, HPGD block)
Nc1cnc(Br)cc1Br	none
CC(=O)Oc1ccc2c(=O)c(/C=N/c3cc(=O)[nH]c(=S)[nH]3)coc2c1	none (no result: PNC assembly inh, HPGD block)
COc1ccccc1NC(=O)/C(C#N)=C/c1cc([N+](=O)[O-])ccc1N1CCCC1	none
CC(C)(C)OC(=O)N1CCC[C@H]1C(=O)N/N=C/c1ccc2ncccc2c1	none (no result: PNC assembly inh, HPGD block)
Cc1ccc(-c2nc3cnccn3c2Nc2ccc3c(c2)OCO3)o1	PNC assembly inh inconclusive, ALDH1A1 inh 14µM
